# Compounds without any hit were thinned out: in the full panel of roughly 83,000, 20% have a hit.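 Assay: single dose, 48 h. Readout: percent growth (0 = no net growth; negative = cell death). Active: <10.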 A number with no mark means an inactive call. Active and inactive are the calls of the source.
# How the values were obtained:
# Experiment in all cases: NCI-60 one-dose screen, 48 h (100 = growth as untreated, 0 = no growth, -100 = all killed)
# Settings in all cases: 10 µM unless noted
# [1] = system: SR leukemia
# [2] = system: RPMI-8226 leukemia
# [3] = system: OVCAR-8 ovarian
# [4] = system: OVCAR-5 ovarian
# [5] = system: OVCAR-4 ovarian
# [6] = system: SK-OV-3 ovarian
# [7] = system: IGROV1 ovarian
# [8] = system: OVCAR-3 ovarian
# [9] = system: HS 578T breast
# [10] = system: NCI/ADR-RES ovarian
Compound,growth [1],growth [2],growth [3],growth [4],growth [5],growth [6],growth [7],growth [8],growth [9],growth [10]
N#C/C(=C1/C(=O)Nc2ccccc21)c1nnc(NC(=O)c2ccc(-n3c(=O)[nH]c4ccccc4c3=O)cc2)s1,17%,11.5%,40.2%,63.5%,31.2%,75.1%,38.7%,25.6%,55.6%,22.9%
COc1cc(CNC(=O)C[C@H](C)CCC=C(C)C)ccc1OCc1cn(-c2cccc(C(F)(F)F)c2)nn1,41.5%,89.8%,28.1%,97.5%,45.1%,89%,102%,103%,94.3%,44%
Cc1cccc(C)c1Nc1nnc(-c2c[nH]c3ccccc23)o1,91.5%,86%,101%,103%,102%,76.9%,89%,121%,95.9%,94.9%
Clc1ccccc1Nc1nnc(-c2c[nH]c3ccccc23)o1,15.7%,4.23% (active),13.4%,29.8%,73.2%,22.1%,19.4%,9.25% (active),18.2%,-18.8% (active)
Cc1ccccc1Nc1nnc(-c2c[nH]c3ccccc23)o1,15.5%,7.25% (active),18.9%,33.4%,79.9%,17.6%,20.8%,7.3% (active),-2.08% (active),-20.2% (active)
CN(CCSSCCN1CCOCC1)C(=O)Oc1cc2c(c3ccccc13)[C@H](CCl)CN2C(=O)c1cc2cc(OCCCN3CCC3)ccc2[nH]1,-26.2% (active),-28.5% (active),-15.7% (active),-36.7% (active),-28.7% (active),-27.7% (active),-22.1% (active),-46.7% (active),-16.8% (active),-30.4% (active)
CCOc1ccccc1[C@H]1C(C(=O)c2ccc(Cl)cc2)C2(N[C@@H]1c1ccccc1)C(=O)Nc1ccc(Br)cc12 (stereo not given in full),-45.6% (active),5.23% (active),12.1%,-20.8% (active),13.7%,24.4%,1% (active),-4.84% (active),-5.81% (active),-46.7% (active)
CCCCN1C(=O)/C(=C\C(=O)c2cc3ccccc3oc2=O)c2ccccc21,-2.51% (active),23.7%,67.3%,96.7%,83.9%,110%,70.2%,34.3%,75.6%,67.5%
CCOC(=O)/C(F)=C/C1CC1C(c1ccccc1)c1ccccc1 (stereo not given),63.3%,69.5%,105%,102%,87.3%,148%,90.8%,103%,81.3%,89.4%
O=C(Nc1ccc(-c2ccc3c(c2)NC(=O)/C3=C\c2ccc[nH]2)cc1)Nc1ccc(Cl)c(Cl)c1,16%,41.1%,55.6%,67.9%,37.6%,94.7%,65.7%,12.9%,45.9%,51.4%
Nc1ccc(-c2ccc3ncnc(N4CCc5cc(F)c(Cl)cc54)c3c2)cn1,0.174% (active),6.22% (active),42.5%,20.6%,34.6%,1.92% (active),-46% (active),4.61% (active),-15.8% (active),30%
COc1ccc2[nH]c(O)c(N=Nc3nc(-c4ccc(C#N)cc4)cs3)c2c1,17.4%,34.9%,58.2%,94.1%,-46.8% (active),104%,77.6%,8.62% (active),36.5%,63.1%
